High-throughput results from PubChem BioAssay.
ID4 SMM = binds human ID4 protein on microarray | AID 624137 | calls only | small molecule microarray, Flag-ID4 binding, fluorescence F/B | 31,000 compounds, 1.2% hits | P47928; call rule not given here;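 further: a binder raises fluorescence above local background on the spot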
Target sequence (P47928 whole entry, looked up): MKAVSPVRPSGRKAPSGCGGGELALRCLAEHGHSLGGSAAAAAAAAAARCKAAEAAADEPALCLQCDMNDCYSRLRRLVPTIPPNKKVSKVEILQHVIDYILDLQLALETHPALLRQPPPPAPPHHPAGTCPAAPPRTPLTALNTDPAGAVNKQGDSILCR
STK33 kin inh = inhibitors of human STK33 kinase; Q9BYT3; ADP-Glo luminescence, MBP substrate; inhibition, % at 12.5 µM; 27,000 compounds, 0.44% hits; AID 2322; in the data active means inhibition above about 20%
Target sequence (Q9BYT3 whole entry, looked up): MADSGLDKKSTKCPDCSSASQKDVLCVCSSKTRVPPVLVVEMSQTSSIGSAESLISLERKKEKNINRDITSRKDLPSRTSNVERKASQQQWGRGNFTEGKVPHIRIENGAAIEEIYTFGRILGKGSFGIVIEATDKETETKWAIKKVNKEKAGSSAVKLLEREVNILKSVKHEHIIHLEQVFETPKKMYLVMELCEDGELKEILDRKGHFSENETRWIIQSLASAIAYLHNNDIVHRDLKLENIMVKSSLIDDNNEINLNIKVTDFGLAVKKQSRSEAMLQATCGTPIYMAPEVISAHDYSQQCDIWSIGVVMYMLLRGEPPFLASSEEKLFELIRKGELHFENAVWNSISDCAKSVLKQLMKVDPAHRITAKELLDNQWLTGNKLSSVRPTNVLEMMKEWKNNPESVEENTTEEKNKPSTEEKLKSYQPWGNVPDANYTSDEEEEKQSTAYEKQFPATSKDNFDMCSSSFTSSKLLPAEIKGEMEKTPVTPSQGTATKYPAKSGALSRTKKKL
p53 PUMA act = re-activators of the mutant p53 pathway | SW480 PUMA-promoter luciferase, p53 mutant reactivation | activation, % at 9.98 µM | 28,000 compounds, 1.5% hits | AID 624151; in the data active means activation above about 52%
Of the large screens only hits and unclear results are named; the others gave an inactive call. A selection: hits, their analogues and other compounds. The true share with any hit is near 2.1%.

Cc1[nH]c(=S)[nH]c(=O)c1Cc1ccc(C(=O)O)o1	ID4 SMM active
Cc1ccc([N+](=O)[O-])c(OCCSc2ncccn2)c1	p53 PUMA act inconclusive
O=C(COc1ccc(Br)cc1CO)Nc1ccccc1F	p53 PUMA act 112
COC(=O)c1c(NC(=O)CC2Nc3cccc4cccc(c34)NC2=O)sc2c1CCCC2 (stereo not drawn)	none
C/C(=C\CC[C@@H](C)[C@H]1CC(O)[C@@]2(C)C3CC[C@H]4C(C)(C)[C@@H](O[C@@H]5OC(CO)C(O)C(O)C5OC5OC(CO)C(O)C(O)C5O)CC[C@@]45C[C@@]35CC(O)[C@]12C)C(=O)O (stereo partly drawn)	none
Cc1ccc(NC(=O)COc2ccc(Br)cc2Cl)c([N+](=O)[O-])c1	p53 PUMA act 81.9
CS(=O)(=O)N(CC(=O)Nc1ccc(I)cc1)c1ccc(Cl)cc1Cl	none
CO[C@H]1O[C@H](CO)[C@@H](OC(=O)Nc2ccc3c(c2)OCO3)[C@@H]2OC(=O)[C@H](Cc3ccccc3)C/C=C/C[C@@H](Cc3ccccc3)C(=O)O[C@@H]12	none (no result: ID4 SMM, p53 PUMA act)
C[C@H](CO)N1C[C@H](C)[C@@H](CN(C)Cc2ccc3c(c2)OCO3)Oc2cc(-c3cccc(C(=O)N(C)C)c3)ccc2S1(=O)=O	none (no result: ID4 SMM, STK33 kin inh)
COC(=O)c1cc(NC(=O)COc2ccc(Br)cc2)cc(C(=O)OC)c1	none
Cc1ccc(N2C3=C(C(=O)CC(C)(C)C3)C(c3cccs3)C3=C2CC(C)(C)CC3=O)cc1C	none (no result: ID4 SMM, p53 PUMA act)
N#Cc1ccccc1CSc1nc2ccc(NC(=O)c3ccc(F)cc3)cc2s1	none
COC(=O)c1c(NC(=O)C(C)Oc2ccc(F)cc2)sc(C(C)=O)c1C (stereo not drawn)	none
OC(COc1ccccc1F)Cn1cnc2ccccc21 (stereo not drawn)	none
Cc1ccc(S(=O)(=O)N2C(=O)CCC2C(=O)Nc2cccc(Br)c2)cc1 (stereo not drawn)	none
CC(C)Cc1ccc(/C=C/C(=O)N2CCN(C/C=C/c3ccccc3)CC2)cc1	none (no result: ID4 SMM, p53 PUMA act)
CC(C)NC(=O)N(C)C[C@H]1OCCCC[C@@H](C)Oc2ccc(NC(=O)Nc3ccc(C(F)(F)F)cc3)cc2C(=O)N([C@@H](C)CO)C[C@H]1C	none (no result: STK33 kin inh)
O=S(=O)(Nc1ccc(O)c(Sc2nc3ccccc3s2)c1)c1ccccc1	none (no result: STK33 kin inh)
Cc1noc(C)c1NC(=O)N(C)C[C@@H]1OCCCC[C@H](C)Oc2ccc(NS(=O)(=O)c3cccs3)cc2C(=O)N([C@@H](C)CO)C[C@@H]1C	ID4 SMM active (no result: STK33 kin inh)
Cc1c(C(=O)Nc2nnc(SCc3ccccc3F)s2)oc2ccccc12	none
O=C(COc1ccccc1CO)Nc1ccccc1	p53 PUMA act 77
CC(C)(C)C(=O)CSc1nnc(-c2ccco2)o1	p53 PUMA act 69.7
Cc1ccc(-c2cc(C(=O)Nc3cc(C)nn3-c3ccccc3)no2)cc1	none
O=C(/C=C/c1ccccc1)c1ccc(O)cc1	STK33 kin inh 27 (no result: ID4 SMM, p53 PUMA act)
CCn1c(SCC(=O)Nc2sc3c(c2C#N)CCCC3)nnc1-c1cccc(Cl)c1	none
CC(C)(C)c1ccc(S(=O)(=O)NCCC(=O)O)cc1	none
CCOc1ccc2nc(SCC(=O)Nc3c(C)cccc3C)[nH]c2c1	none
Cc1ccc(NC(=O)CSc2nc3sc4c(c3c(=O)n2-c2ccccc2)CCC4)c(C)c1	none
O=c1c(O[C@@H]2O[C@H](CO)[C@H](O)[C@H](O)[C@H]2O)c(-c2ccc(O)c(O)c2)oc2cc(O)cc(O)c12	none (no result: ID4 SMM, p53 PUMA act)
O=C(Cn1cc(C(=O)c2ccccc2F)c2ccccc21)NCC1CCCO1 (stereo not drawn)	none
O=C(CSc1nnc(-c2ccc(Cl)cc2)n1-c1ccc(F)cc1)Nc1ccccc1F	none
O=C1CCC(C(=O)Nc2cc(F)cc(F)c2)=NN1	none (no result: STK33 kin inh)
CNC[C@@H]1Oc2c(NC(=O)c3ccc(-c4nccs4)cc3)cccc2C(=O)N([C@H](C)CO)C[C@H]1C	ID4 SMM active (no result: STK33 kin inh)
Nc1cccc(-c2cc3c(Oc4cccc(O)c4)ncnc3[nH]2)c1	STK33 kin inh 69 (no result: ID4 SMM)
Cc1cc(=O)[nH]c(SCCOc2cccc(Oc3ccccc3)c2)n1	none
Cc1ccc(C)c(NC(=O)Cn2cc([N+](=O)[O-])cn2)c1	none
COC(=O)c1ccc(NC(=O)CSc2nnc(-c3ccc(NC(C)=O)cc3)n2C)cc1	ID4 SMM active
CNC[C@H]1Oc2ccc(NC(=O)c3ccncc3)cc2C(=O)N([C@H](C)CO)C[C@@H]1C	ID4 SMM active (no result: STK33 kin inh)
COc1ccc(NC(=O)COc2ccccc2CO)cc1	none
CC(=O)Nc1ccc(OC(=O)CSc2nc3ccccc3s2)cc1	none
O=C(O)CSc1c[nH]c2ccccc12	none
Cc1ccc(C(C)C)c(OCC(=O)Nc2cc(-c3nc4ccccc4o3)ccc2C)c1	none
C[C@@H]1CCCCO[C@@H](CN(C)C(=O)CCCN(C)C)[C@@H](C)CN([C@H](C)CO)C(=O)c2cc(NS(=O)(=O)c3ccccc3)ccc2O1	ID4 SMM active
C[C@H]1CN([C@@H](C)CO)C(=O)c2cc(NC(=O)Nc3ccc4c(c3)OCO4)ccc2O[C@H]1CN(C)C	none
Cc1ccc(S(=O)(=O)NCCCO)cc1C(=O)O	ID4 SMM active
Cc1ccc(OCC(=O)Nc2ccc(C)cc2[N+](=O)[O-])c(C)c1	p53 PUMA act 88.8
O=C(Cn1cnc2ccccc2c1=O)NCc1ccco1	none
Cn1c(=O)c2[nH]c(NCCN3CCOCC3)nc2n(C)c1=O	ID4 SMM active
C[C@@H]1CN([C@@H](C)CO)C(=O)Cc2cc(NC(=O)Cc3ccccc3)ccc2O[C@H]1CN(C)C(=O)Nc1ccccc1	ID4 SMM active (no result: STK33 kin inh)
Cc1ccc2cc(S(=O)(=O)NCCC(=O)O)ccc2c1	ID4 SMM active
COc1ccccc1-c1cc(=O)c2c(OC)cccc2o1	none (no result: ID4 SMM, p53 PUMA act)
CCn1c(SCC(=O)c2ccc(F)cc2)nnc1-c1cccnc1	none
C[C@@H]1CN([C@@H](C)CO)C(=O)Cc2cc(NS(=O)(=O)c3ccccc3)ccc2O[C@H]1CN(C)C(=O)Nc1ccccc1	ID4 SMM active (no result: STK33 kin inh)
O=C(CSc1n[nH]c(-c2ccco2)n1)N1c2ccccc2Sc2ccccc21	none
CCCCOc1ccc(C(=O)CCN2CCCCC2)cc1	none (no result: ID4 SMM, p53 PUMA act)
Cc1nnc(SCC(=O)c2ccc3c(c2)OCCO3)s1	p53 PUMA act 89
O=C(CC(C(=O)O)N1CCCCC1)Nc1cccc([N+](=O)[O-])c1 (stereo not drawn)	none
c1cc(-c2cnn3cc(-c4ccc(OCCN5CCCCC5)cc4)cnc23)ccn1	ID4 SMM active (no result: STK33 kin inh)
CNC[C@H]1Oc2ccc(NC(=O)Nc3ccc4c(c3)OCO4)cc2CC(=O)N([C@@H](C)CO)C[C@@H]1C	ID4 SMM active
COc1cccc(OCCCCSc2ncccn2)c1	none
